About 79,000 compounds went through this panel and 15% of them were active in at least one assay; those are over-represented in the sample as a whole. Unmarked numbers belong to inactive results. Calls of active or inactive are those of the source. Rule as the data show it: active = growth inhibition above about 70%; inactive = the rest.

The nature of test [1]: NCI Yeast Anticancer Drug Screen. Data for the rad50 strain (AID 155).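 Also: 0% = growth of vehicle-only cultures of the same strain.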 As to conditions: S. cerevisiae rad50 strain growth inhibition; at 50.0 µM; active compounds read high. Summed up:
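Inhibition values express reduced yeast growth in compound-treated cultures relative to vehicle-treated controls.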

A short description of test [2]: NCI Yeast Anticancer Drug Screen. Data for the mec2-1 strain (AID 157). Particulars: S. cerevisiae mec2-1 strain, at 50.0 µM, active compounds read high. Put shortly:
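Cells of the genetically defined mec2-1 yeast strain are incubated with test compound. Inhibition of growth is calculated against vehicle-treated controls.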

Test [3] is described as follows: NCI Yeast Anticancer Drug Screen. Data for the sgs1 mgt1 strain (AID 161).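 Also: 0% = growth of cultures given vehicle only.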 Particulars: S. cerevisiae sgs1 mgt1 strain, at 50.0 µM, active compounds read high. Put shortly:
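Test agents were incubated with a DNA-repair-mutant yeast strain. Growth was then read and compared against vehicle-treated controls.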

Test [4] can be described thus: NCI Yeast Anticancer Drug Screen. Data for the cln2 rad14 strain (AID 165).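 Also: 0% = growth equal to vehicle treated cultures.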 As to conditions: S. cerevisiae cln2 rad14 strain, at 50.0 µM, active compounds read high. Summed up:
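The screen exposed genetically defined yeast (cln2 rad14) to test compounds and scored growth inhibition relative to vehicle-treated controls.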

Test [5] is described as follows: NCI Yeast Anticancer Drug Screen. Data for the bub3 strain (AID 167). Particulars: S. cerevisiae bub3 mutant strain, at 50.0 µM, active compounds read high. Put shortly:
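Steps: expose the mutant yeast strain to compound; grow alongside vehicle-treated cultures; measure growth; express inhibition against the vehicle cultures.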

Test [6] in a line: NCI Yeast Anticancer Drug Screen. Data for the mlh1 rad18 strain (AID 175). As to conditions: S. cerevisiae mlh1 rad18 strain growth inhibition; at 50.0 µM; active compounds read high. Put shortly: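 Compound-treated yeast growth, normalised to vehicle controls. Strain bears defined DNA repair mutations.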

Consider `O=C(O)c1onc2ccccc12`, for which the growth inhibition in test [1] is -17.9%; in test [2] it was -15.1%; in test [3], -35.2%; in test [4], -7.7%; in test [5], -5.15%; in test [6] it was -29.8%.

Regarding `NC(=S)NCCN1CCOCC1`, the growth inhibition is -8.85% in test [1]; -5.95% in test [2]; -1.9% in test [3]; -15.7% in test [4]; 2.25% in test [5]; 10% in test [6].

For `C=CC[N+]12CC=C3COC(=O)C(C)(O)C(C)(O)C(C)C(=O)OC(CC1)C32` (stereo unspecified), the growth inhibition in test [1] is 0.4%; in test [2], -0.2%; in test [3] it was 0.4%; in test [4], -25.9%; in test [5], -3.55%; in test [6] it was -5.65%.

Turning to `Cc1nc(-c2ccc([N+](=O)[O-])cc2)cn2c1nc1ccccc12`, the growth inhibition is -26.9% in test [1]; -33% in test [2]; -34.1% in test [3]; -67.6% in test [4]; -4.25% in test [5]; -17.8% in test [6].

As to `C=CCOC(=O)NC(CCC(=O)OC)C(=O)O` (stereo unspecified), the growth inhibition in test [1] was -0.5%; in test [2], -2.1%; in test [3] it was -6.25%; in test [4] it was -9.3%; in test [5], -2.45%; in test [6], -0.2%.

In the case of `CN1C(=O)c2ccccc2C(O)(c2ccccc2)C1(O)c1ccccc1` (stereo unspecified), the growth inhibition in test [1] is -6.3%; in test [2], -20.9%; in test [3], -26.7%; in test [4], 12.2%; in test [5] it was -12.2%; in test [6], -38.9%.

As to `C(=N\c1oc(-c2ccccc2)nc1SCc1ccccc1)/c1ccccc1`, the growth inhibition in test [1] is 2.75%; in test [2] it was 11.2%; in test [3], 23.1%; in test [4] it was -19.8%; in test [5], 7.3%; in test [6] it was 25.9%.

Turning to `Cc1nsc2[nH]c(=O)n(Nc3ccc(O)cc3)c(=O)c12`, the growth inhibition is -13.6% in test [1]; 1.1% in test [2]; -18.7% in test [3]; 8.75% in test [4]; 5% in test [5]; -4.9% in test [6].

As to `CCSSC12CCCN1C(=O)C1CCCN1C2=O` (stereo unspecified), the growth inhibition was 49% in test [1]; 40.9% in test [2]; 9.4% in test [3]; -40% in test [4]; 20.6% in test [5]; 20.4% in test [6].

Turning to `FC(F)(F)c1cc(Br)c2ccc3ncccc3c2n1`, the growth inhibition in test [1] is 6.5%; in test [2], 8.3%; in test [3], -1.05%; in test [4], -5.2%; in test [5], 6.8%; in test [6], 3.1%.

On to `NC(=NCC(O)c1ccccc1)Nc1ccccc1` (stereo unspecified), for which the growth inhibition is 0.75% in test [1]; -8.6% in test [2]; 15.1% in test [3]; 6.1% in test [4]; 18.1% in test [5]; 10.6% in test [6].

As for `CCCN1c2c3c(O)c4c(O)c(C)c5c(c4c2O)C(=O)C(C)(O/C=C/C(OC)C(C)C(OC(C)=O)C(C)C(O)C(C)C(O)C(C)/C=C/C=C(/C)C(=O)N3C1C)O5` (stereo unspecified), the growth inhibition in test [1] is 22.6%; in test [2], 35.9%; in test [3], 44%; in test [4], 37.2%; in test [5], 19%; in test [6], 18.2%.

Consider `CC(C)(C)c1cc2c(OP(c3ccccc3)c3ccccc3)c(c1)Cc1cc(C(C)(C)C)cc(c1OP(c1ccccc1)c1ccccc1)Cc1cc(C(C)(C)C)cc(c1OP(c1ccccc1)c1ccccc1)Cc1cc(C(C)(C)C)cc(c1OP(c1ccccc1)c1ccccc1)C2`, for which the growth inhibition is -11.8% in test [1]; -25.9% in test [2]; -38.5% in test [3]; -5.15% in test [4]; -18.7% in test [5]; -14.2% in test [6].

With `O=c1[nH]c2cc(Cl)c([N+](=O)[O-])cc2c2ccc(Cl)cc12`, the growth inhibition was 3.15% in test [1]; -7.7% in test [2]; -1.6% in test [3]; -10.7% in test [4]; 3.1% in test [5]; 8.05% in test [6].

Turning to `N#CCCN(CCC#N)c1ccc(C=O)cc1`, the growth inhibition is 20.3% in test [1]; 8.05% in test [2]; 17.2% in test [3]; -4.25% in test [4]; 26.6% in test [5]; 13.6% in test [6].

Turning to `O=C1OC(c2ccccc2)=N/C1=C\c1cccnc1`, the growth inhibition in test [1] was 12.3%; in test [2], -3.25%; in test [3], 0%; in test [4], -10.3%; in test [5], -5.8%; in test [6], 13.1%.

Turning to `Cc1c2c(=O)oc3ccc(Cl)cc3c2nn1-c1ccccc1`, the growth inhibition was -13.9% in test [1]; -9.4% in test [2]; -11.8% in test [3]; -7.8% in test [4]; -25.7% in test [5]; -9.65% in test [6].

Take `OCC1=C(CO)CC=CC1`: the growth inhibition was -21% in test [1]; 10% in test [2]; 2.2% in test [3]; 1.5% in test [4]; -3.05% in test [5]; 28.6% in test [6].

Turning to `COc1ccccc1CC/C(C)=N/NS(=O)(=O)c1ccc(C)cc1`, the growth inhibition is 10.8% in test [1]; 4.1% in test [2]; 6.35% in test [3]; -24.1% in test [4]; 11.5% in test [5]; 6.5% in test [6].

For the compound `NCCCCCCN`, the growth inhibition was -50.6% in test [1]; -6.05% in test [2]; -36.6% in test [3]; -46.8% in test [4]; -45.5% in test [5]; -65% in test [6].

Regarding `O=c1[nH]cnc2c1ncn2C1CCC(CO)O1` (stereo unspecified), the growth inhibition in test [1] is -11%; in test [2], 14.6%; in test [3], 11.3%; in test [4], -0.1%; in test [5] it was 1.85%; in test [6] it was -8.85%.

For `NC(CSSCC(N)=NCC12CC3CC(CC(C3)C1)C2)=NCC12CC3CC(CC(C3)C1)C2`, the growth inhibition is 99.4% (active) in test [1]; 99.5% (active) in test [2]; 99.5% (active) in test [3]; 97.4% (active) in test [4]; 98.8% (active) in test [5]; 99.2% (active) in test [6].

For the compound `CC/C=N/Nc1cn[nH]c(=O)c1Cl`, the growth inhibition in test [1] is -1.3%; in test [2], 0.1%; in test [3], 9.85%; in test [4], 4.85%; in test [5] it was -7.75%; in test [6], -14.9%.

Turning to `Fc1ccccc1-c1ccccc1`, the growth inhibition in test [1] was -26.4%; in test [2], -1.5%; in test [3], -13.5%; in test [4], -37.5%; in test [5], -10.8%; in test [6], -11.2%.

For the compound `COC(=O)c1cc2ccccc2cc1Nc1ccc2ccccc2c1`, the growth inhibition was 2.25% in test [1]; 4.7% in test [2]; 5.25% in test [3]; -10.3% in test [4]; -0.7% in test [5]; 7.3% in test [6].

`CCOP(=O)(OCC)C1OCC(O)C(C2OC(P(=O)(OCC)OCC)OCC2O)O1` (stereo unspecified): the growth inhibition in test [1] is 7.95%; in test [2] it was 4.4%; in test [3], 2.45%; in test [4] it was 0.85%; in test [5], -1.55%; in test [6] it was 7.25%.

As for `NC(Cc1cccs1)C(=O)O` (stereo unspecified), the growth inhibition in test [1] is -31.9%; in test [2], -21.9%; in test [3] it was -27.6%; in test [4], -43%; in test [5], -2.5%; in test [6], -37.1%.

As to `Cc1cccc2c(N)c3cccc(C(=O)NCC[N+](C)(C)[O-])c3nc12`, the growth inhibition was 8.7% in test [1]; -13.3% in test [2]; 11.1% in test [3]; 31% in test [4]; 18.4% in test [5]; 20.6% in test [6].

For `CCOC(=O)C(C#N)CCC(C)=O` (stereo unspecified), the growth inhibition in test [1] was -12.3%; in test [2] it was -11.1%; in test [3], 17.4%; in test [4], -24.4%; in test [5], -7.8%; in test [6] it was -28.6%.

Consider `CCOC(=O)N1C2C=C(C)C(ON2C(=O)c2ccccc2)C2C(C)C(=O)N21` (stereo unspecified), for which the growth inhibition in test [1] was -3.8%; in test [2], -10.7%; in test [3], -5.8%; in test [4], 18.1%; in test [5] it was -17.5%; in test [6], -13.4%.

For `COC(=O)c1ccccc1NC(=O)Nc1ccc(F)c([N+](=O)[O-])c1`, the growth inhibition in test [1] was 3.75%; in test [2], 22.9%; in test [3], 3.15%; in test [4], 0.85%; in test [5] it was 11.6%; in test [6], -10.9%.

Consider `CCCc1nnnn1C12CC3CC(CC(C3)C1)C2`, for which the growth inhibition is 30.6% in test [1]; 18.8% in test [2]; 2.15% in test [3]; 2.2% in test [4]; 18.3% in test [5]; 28.1% in test [6].

As for `CCCCNS(=O)(=O)c1n[nH]c(=O)[nH]c1=O`, the growth inhibition is -27.1% in test [1]; -10.1% in test [2]; -37.9% in test [3]; -12.4% in test [4]; -38% in test [5]; -19.2% in test [6].

Consider `CCOC(=O)C(Cc1c[nH]c2ccccc12)NC(=O)C1(O)C(O)C2(CC)C=CCN3CCC4(c5cc(C6(C(=O)OC)CC7CC(CC)CN(CCc8c6[nH]c6ccccc86)C7)c(OC)cc5N(C)C14)C32` (stereo unspecified), for which the growth inhibition in test [1] is 20.8%; in test [2] it was 20.2%; in test [3], 7.75%; in test [4], 32.4%; in test [5] it was 17%; in test [6] it was 6.2%.

With `Cc1ccc(S(=O)(=O)N/N=C2/C(=N/NS(=O)(=O)c3ccc(C)cc3)c3cccc4cccc2c34)cc1`, the growth inhibition in test [1] was 50%; in test [2] it was 11.4%; in test [3], 36.7%; in test [4] it was 8.3%; in test [5], 14.8%; in test [6], 11.3%.

For the compound `Nc1cc(Cl)cc(S(=O)(=O)O)c1O`, the growth inhibition is 1.9% in test [1]; -0.05% in test [2]; -2.95% in test [3]; -65.9% in test [4]; 9.05% in test [5]; -13.9% in test [6].
